PubChem BioAssay AID1347417 (National Center for Advancing Translational Sciences (NCATS), 2020)
About 5,300 (4.4%) of roughly 120,000 compounds were called active. A call without a number means that no potency is given here. Not shown: some 22% with an inconclusive outcome. The sample holds actives, similar compounds and a random draw of the others, so the mix is not that of the screen. Calls come from the whole dose curve; as a rule, active = well fitted inhibition curve with a large enough effect; inconclusive = small, poorly fitted or top-dose-only effect; inactive = no such curve, though single readings can be large or run the other way.

Experiment: qHTS Primary assay for Inhibitors of Plasmodium falciparum Dd2 growth in vitro; note: nearly all actives have a fitted effect of over 65% in size
Conditions: P. falciparum Dd2 growth, SYBR Green, 72 h; series mostly up to 28.9 µM
In short: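 Infected erythrocytes (Dd2, 0.3% parasitemia, 2.5% hematocrit final) are added to compound in RPMI-1640/Albumax II medium, grown 72 h at 37C in low oxygen, then lysed with saponin/Triton-X containing SYBR Green and read by fluorescence.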
Potency is the fitted concentration of half-maximal effect.

Structure (SMILES)	Potency
COc1ccccc1CN1CCC(CNC(=O)c2cnn(-c3cccc(Cl)c3)c2C2CCN(C(=O)OC(C)(C)C)CC2)CC1	1.41 µM (active)
CC1=C[C@@H](CC#N)[C@H](C(C)C)C[C@H]1CC(=O)N1CCN(C)CC1	inactive
Cc1ccc(CNC(=O)C2(c3ccc(NS(C)(=O)=O)cc3)CCCCC2)cc1	inactive
O=C(Nc1ccccc1)N1CCc2nc(-c3ccccc3)nc(-c3ccc(Cl)cc3)c2C1	10 µM (active)
CC1(C)[C@H](Cc2cc(CCO)on2)C[C@@H]1NCC1CC1	inactive
CCS(=O)(=O)N1CCCN(C(=O)C2CC2)C(c2ccccc2)CC(=O)NCC1 (stereo not drawn)	inactive
CN(C)C[C@@H]1CN(C(=O)c2ccc3c(c2)OCC(=O)N3)C[C@@H]1CO	inactive
Cc1ccc(-c2nc(N3CCOCC3)cc3c2CN(Cc2cnn(C)c2)C3=O)cn1	inactive
CC1(C)[C@H](Cc2cc(-c3ccccc3)on2)C[C@@H]1NS(C)(=O)=O	inactive
O=C(NCCN1CCCCC1)C1Cn2cccc2C(=O)N1Cc1ccccc1 (stereo not drawn)	inactive
COC(=O)c1ccccc1NC(=O)C(Cc1ccccc1)N1Cc2ccccc2C1=O (stereo not drawn)	inactive
CCOc1ccc(NC(=O)Cn2cc(C(=O)c3ccc(C)cc3)c(=O)c3cc4c(cc32)OCCO4)cc1	inactive
O=C(C1CCOCC1)N1CCC2(CC1)CC(N1CCCC1)CCO2 (stereo not drawn)	inactive
CCC(O)c1cc2n(n1)CCN(C(=O)c1cnc(C)nc1-c1ccccc1)C2 (stereo not drawn)	inactive
CCN1CCN(C(=O)C23CCCC=C2N(C2CCCC2)C(=O)CC3)CC1 (stereo not drawn)	inactive
CC1Oc2ccc(NC(=O)c3ccc([N+](=O)[O-])cc3)cc2CN(Cc2ccccc2)C1=O (stereo not drawn)	inactive
Cc1ccc(N2CCN(C(=O)c3ccc4c(c3)N(C)C3CCCCCN3C4=O)CC2)cc1 (stereo not drawn)	inactive
O=c1c2cccnc2n(Cc2cccc(F)c2)c(=O)n1Cc1ccccc1Cl	12.6 µM (active)
Cc1cnc(C)c(N2CCN(C(=O)[C@H]3CC[C@@H](N)C3)CC2)n1	inactive
COc1ccc(CN2CC[C@@H]3CN(S(C)(=O)=O)[C@@H]3C2)c(OC)c1	inactive
O=C([C@@H]1CCCN1C1CCNCC1)N1CCN(Cc2cccnc2)CC1	inactive
CCc1nc2nc(C)cc(Nc3ccc(F)c(Cl)c3)n2n1	3.55 µM (active)
O=C(CSc1nccn1C1CCCC1)Nc1cc(C(F)(F)F)ccc1Cl	11.2 µM (active)
COC(=O)C1=CN(CC(=O)Nc2ccc(F)cc2F)S(=O)(=O)N=C1C	inactive

Structure (SMILES)	Potency
O=C(C1CCCC1)N1Cc2ccccc2CC2(CCCCN2CC2CCNCC2)C1 (stereo not drawn)	5.01 µM (active)
Cc1cccc(-c2nc3cnccn3c2NCCC(=O)N2CCCCCC2)c1	inactive
Cc1nn(C)cc1CN(C)C(=O)C1CN(S(=O)(=O)c2cccnc2)CC12CCCCC2 (stereo not drawn)	inactive
CCOc1ccccc1CNC(=O)c1ccc2c(c1)nc1n2CCC(C)C1 (stereo not drawn)	inactive
O=C(c1cccc(Cl)c1)N1CCc2nc(C3CC3)nc(-c3ccc(Cl)cc3)c2C1	inactive
O=C1CC(c2ccccc2)N(Cc2cn[nH]c2-c2ccc(F)cc2)CCCCCN1 (stereo not drawn)	8.91 µM (active)
CC(C)CCN1C(=O)CC[C@]2(C(=O)N3CCN(C)CC3)CCCC[C@@H]12	11.2 µM (active)
CC1=C[C@@H](CN(CC2CC2)CC2CC2)[C@H](C(C)C)C[C@H]1Cc1nc2c(C)cccc2[nH]1	7.08 µM (active)
CCOc1ccccc1N(CC)C(=O)c1cc2ccc3cccnc3c2[nH]1	12.6 µM (active)
Cc1ccc(-n2cnc3cc(C(=O)NCCC4=CCCCC4)ccc32)cc1Cl	inactive
Cc1ccc(C(=O)Nc2ccc3ncnc(N4CCCCC4)c3c2)s1	inactive
CCC(CC)C(=O)N1CCC(N2CCCC(C(=O)NCc3ccccc3)C2)CC1 (stereo not drawn)	10 µM (active)
CN1CCC2(C1)CN(CC1CCOCC1)c1ccc(C(=O)NCCCn3ccnc3)cc12 (stereo not drawn)	inactive
COC1C(=O)N(c2cccc(F)c2)C12CCN(C(=O)NCc1ccc(C)cc1)CC2 (stereo not drawn)	inactive
COCC1CN(C(C)=O)CC12CCN(Cc1cccc(C#N)c1)CC2 (stereo not drawn)	inactive
CC(C)c1cc(C(=O)NCc2cccnc2Oc2ccc(F)cc2F)on1	inactive
COc1cccc(C2Cn3nnc(-c4nc(-c5ccccc5F)no4)c3CO2)c1 (stereo not drawn)	inactive
Cc1ccc(CN2CCC3OCCN(Cc4ccccc4)C(=O)C3C2)o1 (stereo not drawn)	inactive
COc1ccc(Cn2cc(C(=O)c3ccc(C)cc3)c(=O)c3cc(OC)c(OC)cc32)cc1	12.6 µM (active)
O=C(Nc1ccc(OC(F)(F)F)cc1)c1cc2c(=O)n3ccccc3nc2s1	inactive
CN(C)c1ccc(C(CNS(=O)(=O)c2cc(F)ccc2F)N2CCOCC2)cc1 (stereo not drawn)	inactive
O=C(N1CCCC(Cc2nc(C3CCOCC3)no2)C1)C1(c2ccccc2)CC1 (stereo not drawn)	inactive
COCC(=O)Nc1ccc([C@H]2OCC(=O)N[C@@H]2CO)cc1	inactive
Cc1noc(-c2cn(C3CCN(C(=O)c4ccoc4)CC3)nn2)n1	inactive
